From PubChem
A selection: hits, their analogues and other compounds. The true share with any hit is near 10%.
JMJD2A Tudor inh – qHTS Assay for Inhibitors of JMJD2A-Tudor Domain. Potency, µM (doses to about 114 µM), without a hit: at the highest dose activity change, negative = inhibition, most hits filed as inhibitors. AID 504339, 2011. hit rate 4.4% among 390,000. AlphaScreen JMJD2A-Tudor / H3K4me3 peptide binding. Lysine-specific demethylase 4A (Homo sapiens), O75164; further: potency means the concentration at half of the fitted maximal effect; on the % scale 0 is the no-effect control and ±100 the full control effect; nearly all actives have a fitted effect of over 50% in size
CtBP-E1A blk – qHTS Assay for Inhibitors of the CtBP/E1A Interaction. activity change, % (test concentration not listed). hit rate 0.49% among 340,000. AlphaScreen GST-E1A/His-CtBP binding, 1536-well; stronger effect = lower value. CtBP / adenovirus E1A interaction (AlphaScreen); in the data active means activity change below about -65%; inconclusive means mostly about -30% to -63%; further: on the % scale 0 is the no-effect control and ±100 the full control effect
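Homogeneous bead-based format: GST-tagged E1A captured on glutathione donor beads, His-tagged CtBP on nickel acceptor beads; compounds precede bead addition by 2 h at 37 °C.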
HP1b binding inh – HTS for Inhibitors of HP1-beta Chromodomain Interactions with Methylated Histone Tails; Chromobox protein homolog 1 (Homo sapiens), P83916; AlphaScreen HP1-beta / biotin-H3K9me3 peptide binding; Potency, µM (top dose mostly 114 µM), inactives show at the top dose activity change, negative = inhibition, usual class: inhibitors; hit rate 0.56% among 390,000; AID 540317, 2011; further: potency means the concentration at half of the fitted maximal effect; nearly all actives have a fitted effect of over 70% in size
Target sequence (P83916 whole entry, looked up): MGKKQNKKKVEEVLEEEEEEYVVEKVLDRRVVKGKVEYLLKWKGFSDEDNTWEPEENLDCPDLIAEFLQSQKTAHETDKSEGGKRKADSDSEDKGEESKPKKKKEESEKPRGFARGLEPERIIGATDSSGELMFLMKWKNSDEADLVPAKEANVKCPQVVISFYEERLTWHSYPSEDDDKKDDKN
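Compound inhibition of the preformed complex between 50 nM HP1-beta and 50 nM biotinylated H3K9me3 peptide was read by AlphaScreen. Buffer was PBS pH 7.4 with 0.01% Tween-20. Incubations ran 30 min at room temperature, with 10 ug/mL donor/acceptor beads.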
BAZ2B inh – qHTS Assay for Inhibitors of BAZ2B; Potency, µM (doses to about 114 µM), inactives show at the top dose activity change, negative = inhibition, usual class: inhibitors; hit rate 4.4% among 360,000; Bromodomain adjacent to zinc finger domain protein 2B (Homo sapiens), Q9UIF8; AlphaScreen BAZ2B-H3K14Ac peptide displacement; further: potency means the concentration at half of the fitted maximal effect; on the % scale 0 is the no-effect control and ±100 the full control effect; nearly all actives have a fitted effect of over 60% in size
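Complex of BAZ2B and biotin-H3K14Ac (50 nM apiece) forms over 30 min at RT, then faces library compounds up to 110 uM for another 30 min; AlphaScreen beads added, 20 min dark incubation, luminescence read.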
G9a inh – qHTS Assay for Inhibitors of Histone Lysine Methyltransferase G9a. Potency, µM (doses to about 102 µM), inactives show top-dose activity, negative = inhibition, usual class: inhibitors. AID 504332, 2011. Histone-lysine N-methyltransferase EHMT2 (Homo sapiens), Q96KQ7. G9a H3K9 monomethylation, AlphaScreen, 2 h. hit rate 8.8% among 350,000; further: potency means the concentration at half of the fitted maximal effect; on the % scale 0 is the no-effect control and ±100 the full control effect; nearly all actives have a fitted effect of over 75% in size
Target sequence (Q96KQ7 913-1193 limits assumed): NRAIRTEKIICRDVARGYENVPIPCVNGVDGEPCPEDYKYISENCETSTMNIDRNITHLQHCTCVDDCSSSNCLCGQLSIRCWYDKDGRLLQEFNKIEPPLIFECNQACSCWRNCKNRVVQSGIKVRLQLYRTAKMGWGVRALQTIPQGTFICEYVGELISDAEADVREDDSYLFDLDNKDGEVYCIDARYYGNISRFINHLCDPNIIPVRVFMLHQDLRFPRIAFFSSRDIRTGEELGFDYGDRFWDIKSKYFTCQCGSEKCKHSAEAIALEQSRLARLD
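Signal arises when biotinylated H3K9 peptide, once monomethylated, bridges streptavidin donor and antibody-captured acceptor beads. Enzyme at 20 nM was preincubated 15 min with test compounds; peptide 500 nM and SAM 20 uM then reacted for 2 h.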
Six1-Eya2 inh – qHTS Assay for Inhibitors of the Six1/Eya2 Interaction | hit rate 0.56% among 360,000 | activity change, % (concentration not given with the values) | Homeobox protein SIX1 (Homo sapiens) + Protein phosphatase EYA2 (Homo sapiens), … | AlphaScreen GST-Six1/His-Eya2 binding, biochemical; stronger effect = lower value; in the data active means activity change below about -65%; inconclusive means mostly about -30% to -63%; further: on the % scale 0 is the no-effect control and ±100 the full control effect
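Compounds are tested against tagged Six1 and Eya2 proteins bridged by glutathione donor and nickel acceptor beads; after a one-hour incubation at 37 °C without light, AlphaScreen emission is recorded.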
Active calls of the source: *; ? = inconclusive; · = no result given; [ ] = dose if it differs, or a comment. Unless noted, the call rests on the fitted dose curve; in most records, active means well fitted inhibition curve with a large enough effect; inconclusive means small, poorly fitted or top-dose-only effect; inactive means no such curve, though single readings can be large or run the other way.

SMILES	JMJD2A Tudor inh	CtBP-E1A blk	HP1b binding inh	BAZ2B inh	G9a inh	Six1-Eya2 inh
COc1ccc(Cc2c(O)[nH]c(=S)[nH]c2=O)cc1	?	-19	-8%	1%	7.9µM*	3
N/C(=N\N=C\c1ccc(O)cc1O)N[N+](=O)[O-]	-11%[57.1 µM]	-83*	44%	7%	26%[59 µM]	-74*
Cc1ccc(-n2c(O)c(/C=N/N3CCOCC3)c(=O)[nH]c2=S)cc1	?	-14	21%	?	?	3
CC1OC(=O)C(C(C)C)NC(=O)C(C(C)C)OC(=O)C(C(C)C)NC(=O)C(C)OC(=O)C(C(C)C)NC(=O)C(C(C)C)OC(=O)C(C(C)C)NC(=O)C(C)OC(=O)C(C(C)C)NC(=O)C(C(C)C)OC(=O)C(C(C)C)NC1=O (centres undefined)	·	·	·	·	17%[59 µM]	·
Cc1cccc(N2C(=O)/C(=C/c3ccc(CN(CCC#N)S(C)(=O)=O)o3)C(=O)NC2=S)c1	50µM*	-5	?	50µM*	?	?
COc1ccccc1CNCC(=O)Nc1cc(S(=O)(=O)N2CCCCC2)ccc1C	1.8µM*	1	?	·	·	9
CC(C)(C)n1cccc1/C=C1\C(=O)NC(=O)N(c2ccccc2)C1=O	-24%	29	31%	-10%	?	22
O=C(N/N=C/c1c(O)n(Cc2ccc(F)cc2)c(=O)[nH]c1=O)c1ccccc1O	?	?	30%	?	45µM*	-88*
O=C1NC(=S)N(Cc2ccco2)C(=O)/C1=C\c1cccs1	·	·	·	·	3.2µM*	·
COc1ccc(-n2c(=O)[nH]c3ccccc3c2=O)cc1	0%	3	24%	4%	·	0
CC1(C)OC(c2ccccc2)=C/C(=C/C=C2C(=O)NC(=O)NC2=O)O1	-31%	·	-4%	-37%	35µM*	9
CCOc1cccc(OCCOCCN2CCCC2)c1	7.9µM*	-2	?	?	?	2
O=C(Cn1c(=O)n(Cc2ccccc2)c(=O)c2sc3ccccc3c21)NCc1ccccc1Cl	-5%	·	63%	-32%	10%[59 µM]	·
O=C(/C=C/c1ccc(Cl)cc1)NC(=S)N1C[C@H]2C[C@H](C1)c1cccc(=O)n1C2	-21%	1	5%	-34%	18µM*	-2
COc1ccc(C(=O)CN2CCCCC2)cc1	-3%	-10	38%	-13%	?	0
COc1ccc(OC)c(NC(=O)C2C(C(=O)O)C3(Cl)C(Cl)=C(Cl)C2(Cl)C3(Cl)Cl)c1 (centres undefined)	-19%	1	9%	-31%	45µM*	-11
OC(CN1CCOCC1)c1csc2ccccc12 (centres undefined)	-10%	1	36%	·	·	0
COc1ccc(CCNCC2CCCO2)cc1 (centres undefined)	28µM*	·	?	?	·	1
COc1cccc(N2C(=O)NC(=O)C3(Cc4cc(C)ccc4N(C)C3)C2=O)c1 (centres undefined)	?	7	42%	5%	2.8µM*	0
CCCCCCCCCC(=O)O[C@H]1CC[C@H]2[C@@H]3CCC4=CC(=O)CC[C@@H]4[C@H]3CC[C@]12C	·	·	·	·	40%[59 µM]	·
